Assay results taken from PubChem BioAssay (EPA / NIEHS).
Results filed as inconclusive are left out. The source made the active and inactive calls. Rule for the calls, unless noted: active = hit-call score of the fitted dose curve at least 0.9, where 1 is the maximum; inconclusive = response in the unintended direction; inactive = score below 0.9.

How the values were obtained:
[1] = molecular target: Cellular tumor antigen p53 (Homo sapiens) (UniProt P04637); test: TOX21_p53_BLA_p2_ratio: Tox21 HCT-116 p53 Agonism Beta-lactamase Assay, Ratio, Phase 2 (AID 2283592)
Method in brief: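 In this cell-based reporter format, HCT116 cells were dosed with chemicals delivered from DMSO by 217-fold dilution and incubated 16 h at 37C. Emission at 460 and 530 nm after 2 h CCF4-AM loading provided the ratio, fitted upward versus DMSO.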

[2] = molecular target: Cellular tumor antigen p53 (Homo sapiens) (UniProt P04637); test: TOX21_p53_BLA_p3_ratio: Tox21 HCT-116 p53 Agonism Beta-lactamase Assay, Ratio, Phase 3 (AID 2283596)
Method in brief: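 HCT116 p53-bla cells (4000/well) given compound in DMSO (217-fold dilution) after 5 h, incubated 16 h at 37C. CCF4-AM substrate 2 h at room temperature; 460/530 nm emission ratio, gain fitted against DMSO.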

[3] = molecular target: Cellular tumor antigen p53 (Homo sapiens) (UniProt P04637); test: TOX21_p53_BLA_p5_ratio: Tox21 HCT-116 p53 Agonism Beta-lactamase Assay, Ratio, Phase 5 (AID 2283599)
Method in brief: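 HCT-116 p53-bla cells (4000/well) plated 5 h, dosed with compound (217-fold DMSO dilution) for 16 h at 37 C; CCF4-AM substrate 2 h at room temperature. Activity is the 460/530 nm emission ratio (405 nm excitation), fitted in gain-of-signal direction versus DMSO.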

[4] = TOX21_p53_BLA_p5_viability: Viability Assessment in the Tox21 HCT-116 p53 Agonism Beta-lactamase Assay, Phase 5 (AID 2283600)
Method in brief: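 Compounds, pinned from DMSO at 217-fold dilution, were left on the cells for 16 h. The viability endpoint was ATP content measured by CellTiter-Glo luminescence, where falling signal reflects cytotoxicity.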

[5] = molecular target: Cellular tumor antigen p53 (Homo sapiens) (UniProt P04637); test: TOX21_p53_BLA_p4_ratio: Tox21 HCT-116 p53 Agonism Beta-lactamase Assay, Ratio, Phase 4 (AID 2283601)
Method in brief: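 HCT-116 p53 beta-lactamase reporter cells (4000/well) preincubated 5 h, then compound (217-fold dilution of DMSO stock) for 16 h at 37C. CCF4-AM substrate added 2 h at room temperature; 460/530 nm emission ratio fitted upward versus DMSO.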

[6] = TOX21_p53_BLA_p4_viability: Viability Assessment in the Tox21 HCT-116 p53 Agonism Beta-lactamase Assay, Phase 4 (AID 2283597);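 note: hits lower the luminescence signal meaning cytotoxicity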
Method in brief: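 We seeded HCT116 p53 reporter cells at 4000/well and waited 5 h. We then added compounds in DMSO at a 217-fold dilution and incubated for 16 h. Viability was read as CellTiter-Glo luminescence after 30 min at RT.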

[7] = STM_H9_OrnCyssISnorm_ratio: Stemina devTOX quickPredict H9 human embryonic stem cell (hESC)-based Assay for Ornithine (ORN):Cystine (CYSS) Ratio (AID 2283714)
Method in brief: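 Undifferentiated H9 hESCs exposed 72 h, media and compound replaced every 24 h; final 24-h conditioned media deproteinized and analysed by UPLC-HRMS against C13 spike-ins. Value is the internal-standard-normalized ORN/CYSS ratio versus 0.1% DMSO.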

[8] = CCTE_Harrill_HTTr_Viability_MCF7: CCTE's 6-hour Cell Viability Assessment for the High-Throughput Transcriptomics (HTTr) Platform, in MCF-7 cells cultured in DMEM + 10% fetal bovine serum, Harrill Lab (AID 2284010; active = hit-call score of the fitted dose curve at least 0.9, where 1 is the maximum; inactive = score below 0.9)
Method in brief: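 Cells were dosed with chemicals in an eight-point dilution series, imaged 6 hours later for propidium iodide uptake, and the endpoint was analyzed by bidirectional fitting against DMSO as negative control.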

[9] = CCTE_Harrill_HTTr_Apoptosis_MCF7: CCTE's 6-hour Apoptosis Assessment for the High-Throughput Transcriptomics (HTTr) Platform, in MCF-7 cells cultured in DMEM + 10% fetal bovine serum, Harrill Lab (AID 2284011; active = hit-call score of the fitted dose curve at least 0.9, where 1 is the maximum; inactive = score below 0.9)
Method in brief: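 Read-out: CellEvent Caspase 3/7 Green signal by high content imaging, gain-of-signal indicating apoptosis. MCF-7 cells, DMEM + 10% FBS, eight-point dilution series, 6 h exposure. Curves fitted bidirectionally relative to DMSO negative control.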

[10] = CCTE_Harrill_HTTr_CellCount_MCF7: CCTE's Cell Proliferation Assessment for the High-Throughput Transcriptomics (HTTr) Platform, Harrill Lab (AID 2284012);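 note: count of Hoechst-stained nuclei per well by high-content imaging in MCF-7 cells; cells exposed to compound for six hours; intended direction is loss of nuclei count meaning fewer cells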
Method in brief: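 Chemicals in eight-point dilution series are added to MCF-7 cells for six hours, nuclei are stained with Hoechst and imaged, and per-well nuclei counts are fitted in both directions relative to DMSO controls.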

Measured: AC50

Chain of Cellular tumor antigen p53 (Homo sapiens) (P04637 whole entry, looked up): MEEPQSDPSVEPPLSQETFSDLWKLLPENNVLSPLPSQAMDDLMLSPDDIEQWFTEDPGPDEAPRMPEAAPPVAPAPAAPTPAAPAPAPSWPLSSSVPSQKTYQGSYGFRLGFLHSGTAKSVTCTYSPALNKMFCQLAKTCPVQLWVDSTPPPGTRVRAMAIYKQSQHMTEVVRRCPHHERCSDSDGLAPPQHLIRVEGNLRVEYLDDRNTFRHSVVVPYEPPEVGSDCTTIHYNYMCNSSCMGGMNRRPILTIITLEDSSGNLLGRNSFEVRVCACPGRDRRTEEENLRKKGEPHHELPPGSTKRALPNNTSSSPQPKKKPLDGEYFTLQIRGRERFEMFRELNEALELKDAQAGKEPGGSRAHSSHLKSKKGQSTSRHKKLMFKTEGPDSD

CC1(C)Cc2cccc(N)c2O1
inactive: [1] | [2] | [3] | [4]

CC(=O)NC[C@H]1CN(c2ccc(N3CCOCC3)c(F)c2)C(=O)O1
inactive: [1] | [2] | [3] | [4] | [5]

CC1(C)CO[C@@H](CC(=O)O)CN1
inactive: [1] | [2] | [6] | [5]

CN(C)CCN(Cc1ccccc1)c1ccccn1
inactive: [1] | [2] | [3]

COc1cc(Nc2c(C#N)cnc3cc(OCCCN4CCN(C)CC4)c(OC)cc23)c(Cl)cc1Cl
active: [2] 17.8 µM | [3] 10.9 µM
inactive: [1]

CN1C[C@H]2c3ccccc3Oc3ccc(Cl)cc3[C@@H]2C1
inactive: [1] | [3] | [5]
active: [2] 43.8 µM

NS(=O)(=O)c1cc2c(cc1Cl)NC(C(Cl)Cl)NS2(=O)=O (stereo unspecified)
inactive: [1] | [2] | [3] | [4] | [5]

CCCCc1ccc2nc(NC(=O)OC)[nH]c2c1
active: [2] 0.0408 µM
inactive: [1] | [3] | [5]

Nc1ncnc2c1ncn2[C@@H]1O[C@H](COP(=O)(O)O)[C@@H](O)[C@H]1O
inactive: [1] | [2] | [3] | [5]

COc1cc(C(=O)NCCCCCC(=O)O)cc(OC)c1OC
inactive: [1] | [2] | [3] | [5]

O=C(c1ccccc1)C1(O)CCCCC1
inactive: [1] | [2] | [3] | [5] | [7] | [8] | [9] | [10]

NC[C@H]1O[C@H](O[C@H]2[C@H](O[C@@H]3O[C@H](CO)[C@@H](O)[C@H]3O)C(O)[C@H](N)C[C@@H]2N)[C@H](N)[C@@H](O)[C@@H]1O (stereo partly specified)
inactive: [1] | [2] | [3] | [5]

O=C(CCNNC(=O)c1ccncc1)NCc1ccccc1
inactive: [1] | [2] | [3] | [4] | [5]

O=C(c1ccc(O)cc1)c1ccc(O)cc1
active: [5] 75.5 µM
inactive: [1] | [2] | [3]

CC(CN(C)C)CN1c2ccccc2S(=O)(=O)c2ccccc21 (stereo unspecified)
inactive: [1] | [2] | [3] | [5]

NC(=O)c1ccc[n+]([C@@H]2O[C@H](COP(=O)([O-])OP(=O)(O)OC[C@H]3O[C@@H](n4cnc5c(N)ncnc54)[C@H](O)[C@@H]3O)[C@@H](O)[C@H]2O)c1
inactive: [1] | [2] | [3] | [5]

CC1(C)S[C@@H]2[C@H](NC(=O)C(C(=O)Oc3ccc4c(c3)CCC4)c3ccccc3)C(=O)N2[C@H]1C(=O)O (stereo partly specified)
inactive: [1] | [2] | [3] | [5]

Cc1ccc(Cl)c(N)c1Cl
inactive: [1] | [2] | [3] | [5]

Cc1cc(O)ccc1O
inactive: [1] | [2] | [3] | [4] | [5]

CC[C@]12CCCN3CCc4c(n(c5ccccc45)C(=O)C1)[C@@H]32
active: [1] 3.57 µM | [2] 4.33 µM | [3] 5.58 µM | [5] 3.51 µM

NC(=O)CC[C@@H]1NC(=O)[C@H](Cc2ccccc2)NC(=O)[C@H](Cc2ccc(O)cc2)NC(=O)[C@@H](N)CSSC[C@@H](C(=O)N2CCC[C@H]2C(=O)N[C@@H](CCCN=C(N)N)C(=O)NCC(N)=O)NC(=O)[C@H](CC(N)=O)NC1=O
inactive: [1] | [2] | [3] | [5]

CCCCCCCC/C=C\CCCCCCCC(=O)OC
inactive: [1] | [2] | [3] | [4] | [5] | [8] | [9] | [10]

COC(=O)C(C)(C)C
inactive: [1] | [2] | [3] | [4] | [5]

CCOCC(O)COc1ccc(NC(=O)CC[S+](C)C)cc1 (stereo unspecified)
inactive: [1] | [2] | [3] | [5]

NC1[C@H]2CN(c3nc4c(cc3F)c(=O)c(C(=O)O)cn4-c3ccc(F)cc3F)C[C@@H]12 (stereo partly specified)
active: [1] 30.4 µM | [2] 27.3 µM
inactive: [3] | [5]

O=c1[nH]cnc2c1ncn2[C@@H]1O[C@H](CO)[C@@H](O)[C@H]1O
inactive: [1] | [2] | [3] | [5]

COc1cc2nc(N3CCN(C(=O)c4ccco4)CC3)nc(N)c2cc1OC
inactive: [1] | [2] | [3] | [5]

COC(=O)Nc1nc2ccc(C(=O)c3ccccc3)cc2[nH]1
active: [1] 0.192 µM
inactive: [2] | [3] | [5]

NC(=O)CC[C@@H](N)C(=O)O
inactive: [1] | [2] | [3] | [5]

C=CC(=O)OCC1CCCO1 (stereo unspecified)
inactive: [1] | [2] | [3] | [5]

CC(C)OC(=O)CCC(=O)OC(C)C
inactive: [1] | [2] | [3] | [4] | [5]

Cc1ncc(COP(=O)(O)O)c(CN)c1O
inactive: [1] | [2] | [3] | [4] | [5]
